# In paper PMC4552634, “A New Set of Chemical Starting Points with Plasmodium falciparum Transmission-Blocking Potential for Antimalarial Drug Discovery” (PLoS ONE, 2015):
# In all, about 13,000 compounds went through this assay and about 3,200 (25%) showed an effect of 50% or more. The list shows a part of the results.
# Tested on: P. falciparum stage V gametocytes
# Design: BacTiter-Glo ATP luminescence viability of purified stage V gametocytes in 384-well plates, per cent inhibition versus DMSO
# Details: 48 h, 5 µM; inhibitor
row,SMILES,% Inhibition [%]
1,CN(C)Cc1c(O)ccc2[nH]c(-c3ccc(F)cc3F)nc12 [TCMDC-136534],71.11
2,COc1cc(C2CCCCC2)c(OC)cc1CC1c2cc(O)c(Cl)cc2CCN1C (stereo not drawn) [TCMDC-137539],-5.034
3,CCCC[C@H](NC(=O)O[C@H](COc1ccc(OCc2ccccc2)cc1)C(C)(C)C)C(=O)C(=O)Nc1ccn[nH]1 [TCMDC-138665],67.01
4,COc1ccc(Cl)cc1-c1nc(C(=O)NCCN2CCCCC2)c(C)s1 [TCMDC-133714],60.47
5,Cc1ccc(N2CCN(CCCCNC(=O)c3ccc(NC(=O)c4ccc(Cl)cc4)cc3)CC2)c(C)c1 [TCMDC-138507],8.523
6,CO[C@@H]1C[C@@H](C(=O)Nc2ccccc2)N(c2ccc(C#N)c3ccccc23)C1 [TCMDC-135413],86.31
7,O=C(/C=C/c1ccc([N+](=O)[O-])cc1)N1CCC(CCN2CCC(c3c[nH]c4ccccc34)CC2)CC1 [TCMDC-139940],-27.66
8,O=C(CCCCCNC(=O)c1ccc(O)c(-c2ccc(Cl)c(Cl)c2)c1)NCCc1ccc(Cl)c(Cl)c1 [TCMDC-140870],6.745
9,CCN(CC)C(=O)C1CCCN(c2cc(C)nc(Nc3ccc(Cl)cc3)n2)C1 (centres unmarked) [TCMDC-132204],-2.665
10,Cc1cc(NC(c2ccc(Cl)cc2)c2ccc3cccnc3c2O)no1 (stereo not drawn) [TCMDC-123828],23.63
11,O=C(Nc1cccc(-c2nn3ccccc3c2-c2ccnc(Nc3cccc(N4CCCC4=O)c3)n2)c1)c1cc(F)ccc1F [TCMDC-135850],10.23
12,Cc1cccc(C(=O)Nc2ccnc(N3CCC(N(C)Cc4ccccc4)CC3)c2)c1 [TCMDC-135001],-20.99
13,O=c1[nH]c2ccc(Nc3nccc(NCCc4ccccc4)n3)cc2[nH]1 [TCMDC-136805],-64.58
14,Cc1nnsc1C(=O)Nc1cccc(-c2ccc(-c3nc4ccccc4[nH]3)cc2)c1 [TCMDC-137083],11.59
15,CCn1c(-c2nonc2N)nc2c(-c3cccc(Cl)c3)ncc(OCCCNCc3cnc(C)nc3N)c21 [TCMDC-135956],99.17
16,CC(C)OC(=O)c1ccc(NC(=O)N[C@@H](Cc2ccc(O)cc2)C(=O)NC2CCC(CCN3C4CCC3c3ccccc34)CC2)cc1 (some centres unmarked) [TCMDC-136163],13.63
17,CC(C)c1ccc(O)cc1Nc1ccnc2ccc(C(F)(F)F)cc12 [TCMDC-138278],-32.37
18,Cc1nc(Nc2cc(Cl)ccc2O)nc(Nc2cc(Cl)ccc2O)c1[N+](=O)[O-] [TCMDC-125765],-25.8
19,N#Cc1ccc(NC(=NC2CCN(Cc3ccccc3)CC2)Nc2ccccc2Cl)c(O)c1 [TCMDC-140256],-5.798
20,Clc1ccc2nc(-c3cccnc3)[nH]c2c1 [TCMDC-142012],6.492
21,CCN(CC)CCN(CCCc1ccc(-c2ccc(C(F)(F)F)cc2)cc1)C(=O)Cn1c(CCc2cccc(F)c2F)nc(=O)c2c1CCC2 [TCMDC-140984],42.45
22,CC(C)c1ncc(-c2ccncc2)c(C2CCC(CNC(=O)c3cccnc3)CC2)n1 (centres unmarked) [TCMDC-124825],14.15

row,SMILES,% Inhibition [%]
1,COc1ccc2nccc(N3CCCN(CCNCc4ccc5c(n4)NC(=O)CS5)CC3)c2n1 [TCMDC-134640],33.98
2,O=[N+]([O-])c1ccc(CNCCCCCCNCc2ccc([N+](=O)[O-])c3ccccc23)c2ccccc12 [TCMDC-137830],10.64
3,Clc1ccc(CNc2ccnc(NCCc3coc4ccccc34)n2)c(Cl)c1 [TCMDC-135113],37.58
4,O=C(/C=C/c1ccc(Cl)c(Cl)c1)NCCCCCN1CCC(NC(=O)Nc2ccc(C(F)(F)F)cc2)C1 (centres unmarked) [TCMDC-139527],-24.61
5,COc1ccccc1NC(=O)Nc1ccc(-c2ccc(-c3nc4ccc(C(F)(F)F)cc4[nH]3)cc2)cc1 [TCMDC-133202],-7.674
6,Cc1ccccc1OCCCN1CCN(CC(c2ccc(F)cc2)N2CCN(C(C)C)CC2)CC1 (stereo not drawn) [TCMDC-135492],-21.14
7,CCc1ccc(CN2CCCCC(NC(=O)c3cc(-c4ccccc4F)cs3)C2)cc1 (centres unmarked) [TCMDC-134461],-44.42
8,CCCN(c1ccc(O)c(CN2CCCCC2)c1)c1ccc([N+](=O)[O-])cn1 [TCMDC-137486],15.96
9,O=C(Nc1cccc(C(F)(F)F)c1)NC1CCN(c2ccnc3ccccc23)CC1 [TCMDC-133586],-4.951
10,Cc1[nH]c(C)c(-c2ccc(OCc3ccc(F)cc3)cc2)c(=O)c1Cl [TCMDC-132415],7.51
11,CNC(=O)C1Cc2c([nH]c3cc(Br)ccc23)C2(CCN(CCc3ccccc3)CC2)N1 (stereo not drawn) [TCMDC-141261],85.59
12,COc1ccccc1CCNc1nc(C)cc(NCCC(=O)NCCOc2ccccc2)n1 [TCMDC-134799],41.79
13,COc1ccccc1CCNC(=O)c1cnc(N2CCN(c3ccncc3)CC2)c(Cl)c1 [TCMDC-134595],89.83
14,CCC(CO)NCC(O)Cn1c2ccc(Cl)cc2c2cc(Cl)ccc21 (centres unmarked) [TCMDC-125711],55
15,COc1cc(C)c(C(O)CNC(C)CCc2ccccc2)cc1C (stereo not drawn) [TCMDC-131251],28.09
16,COc1cccc(CNC(=O)[C@@H]2CN(C(=O)c3ccccc3)CCN2)c1 [TCMDC-141267],-8.525
17,CCCCCCCCc1c(C)[nH]c(C)c(Br)c1=O [TCMDC-137437],29.73
18,COc1ccc2ccccc2c1CCCCN1CCN(CC(c2ccc(F)cc2)N2CCN(C(C)C)CC2)CC1 (stereo not drawn) [TCMDC-134847],46.9
19,CCN(CCCN1CCCCC1)c1cc(C)nc(Nc2ccc(C)cc2C(F)(F)F)n1 [TCMDC-132444],-24.78
20,Cc1[nH]c(C)c(-c2ccc(OCc3cc(F)cc(F)c3)nc2)c(=O)c1Cl [TCMDC-135676],67.03
21,CC1CCCN(Cc2c(O)ccc3c(=O)c(-c4nc5ccccc5s4)c(N)oc23)C1 (centres unmarked) [TCMDC-124468],-5.264
22,c1ccc(C2CCN(Cc3ccc(-c4c[nH]c5nc(NC6CCCC6)ncc45)cc3)CC2)cc1 [TCMDC-133772],-64.75
